Measured values from PubChem BioAssay.
A number with no mark means an inactive call. No rule for the calls is given here.

target: Pantothenate synthetase (Mycobacterium tuberculosis (strain ATCC 25618 / H37Rv)) (UniProt P9WIL5); assay: Coupled enzyme confirmation of inhibitors against recombinant Mtb PanC (AID 375); settings: coupled enzyme assay; at 10 µM, hits give high values;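 also: 0% = full reaction with vehicle and 100% = no enzyme background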
Sequence (P9WIL5 whole entry, looked up): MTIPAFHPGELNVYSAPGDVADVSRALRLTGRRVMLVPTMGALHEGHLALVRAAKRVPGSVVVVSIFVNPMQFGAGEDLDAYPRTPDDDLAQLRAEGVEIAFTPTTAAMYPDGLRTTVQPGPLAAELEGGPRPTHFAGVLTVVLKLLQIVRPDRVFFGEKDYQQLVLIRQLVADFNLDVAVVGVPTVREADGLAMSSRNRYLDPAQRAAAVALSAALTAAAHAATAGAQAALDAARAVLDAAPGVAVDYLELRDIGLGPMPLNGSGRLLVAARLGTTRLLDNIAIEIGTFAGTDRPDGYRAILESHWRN

Compound	inhibition [%]
COCCn1nnnc1C(c1cc2ccc(OC)cc2[nH]c1=O)N1CCc2ccccc2C1 (configuration not stated)	0
CC1(C)CC(=O)C=C(NCCN2CCN(C(=O)Nc3ccccc3)CC2)C1	5
Cc1ccc(-n2cnnn2)c2cccnc12	5
N#Cc1nc(-c2ccc(Cl)cc2)oc1NCCc1ccccn1	0
N#CC(C(=O)Nc1ccccc1)=C1CCCCC1	7
Cc1csc2nc(CSc3ccc(Cl)cc3)cn12	0
C/C=C/c1ccc(OCCn2cncn2)c(OC)c1	0
C=CCn1c(CC#N)nnc1N1CCOCC1	0
Cc1ccccc1NC(=O)N1C2CCCC1CC(NC(=O)C1CC1)C2 (configuration not stated)	14
Cc1cccc(N(CC(=O)Nc2ccc(CC#N)cc2)S(C)(=O)=O)c1	2
O=C(CCn1c(=O)oc2ccccc21)N1CCN(c2ccccc2Cl)CC1	0
O=C(c1ccccc1)c1coc2ccc(O)c(CN3CCOCC3)c12	4
Cn1c(CN2CCCCC2)nc2cc(NC(=O)c3ccccc3)ccc21	0
CCC(C)(C)n1nnnc1C(c1ccc(OC)c(OC)c1)N1CCN(c2ccccc2)CC1 (configuration not stated)	0
COC(=O)C(NC(C)=O)(Nc1nc2ccc(S(C)(=O)=O)cc2s1)C(F)(F)F (configuration not stated)	0
COc1ccc(NC(=O)CS(=O)CC(=O)Nc2cc(Cl)ccc2OC)cc1 (configuration not stated)	3
CCOC(=O)C1CCCN(CCCc2ccccc2)C1 (configuration not stated)	0
COc1ccc(CSCCN)cc1Cl	0
O=C(Cn1ncc2c(=O)oc3ccccc3c21)NCC1CCCO1 (configuration not stated)	4
Cn1c(=O)[nH]c(=O)c2[nH]c(NCCCN3CCOCC3)nc21	0
CCc1[nH]nc2c1C1(CCN(C(=O)OCc3ccccc3)CC1)C(C#N)=C(N)O2	0
Cc1cc(C)n2nc[n+](C)c2n1	0
